Test results reported in the supplement of paper PMC9897528.

system: Scedosporium aurantiacum CBS 136046; assay: growth inhibition relative to DMSO control (OD600); higher = more antifungal activity, active = 80 or more; extreme values may be limits of the assay; conditions: 5 µM; 72 h; 37 °C
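Further: conidia screened in RPMI 1640 medium under 5% CO2, growth read by spectrophotometer, medium with 0.5% DMSO serving as the untreated reference.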

| Structure (SMILES) | growth inhibition |
| --- | --- |
| Cc1c(OCC(F)(F)F)ccnc1C[S+]([O-])c1nc2ccccc2[nH]1 (stereo not drawn) | 39.8% (inactive) |
| CN(C)c1[nH]c(=O)ncc1F | 24.8% (inactive) |
| O=C(O)CCNC(=O)c1ccccc1 | 36.7% (inactive) |
| OC(Cn1cncn1)(Cn1cncn1)c1ccc(F)cc1F | 29.9% (inactive) |
| O=C(NC(=O)N1CCCc2ccccc21)c1cccc(Cl)c1 | 5.71% (inactive) |
| Cc1onc(-c2ccccc2)c1-c1ccc(S(N)(=O)=O)cc1 | 41.2% (inactive) |
| Cc1onc(-c2ccccc2Cl)c1C(=O)N[C@@H]1C(=O)N2[C@@H]1SC(C)(C)[C@@H]2C(=O)O | 0.0225% (inactive) |
| O=C(O)C[C@H]1CC[C@H](c2ccc(-c3ccc(Nc4ccc(C(F)(F)F)nc4)cn3)cc2)CC1 | 12.5% (inactive) |
| O=C(/C=C\n1cnc(-c2cc(C(F)(F)F)cc(C(F)(F)F)c2)n1)NNc1ccccn1 | 24.4% (inactive) |
| N[C@H]1CCC[C@H]1C(=O)O | 4.68% (inactive) |
| CCc1ccc(C2CC(C(F)(F)F)n3ncc(C(=O)NCc4ccc(OC)cc4)c3N2)cc1 (stereo not drawn) | 34.5% (inactive) |
| CC(C)CCN1C(=O)C(C2=NS(=O)(=O)c3cc(NS(C)(=O)=O)ccc3N2)=C(O)[C@@H]2[C@H]3CC[C@H](C3)[C@@H]21 | 28.5% (inactive) |
| O=c1nc(N2CCN(CC3CCCCC3)CC2)sc2c([N+](=O)[O-])cc(C(F)(F)F)cc12 | 28.5% (inactive) |
| NC1C2CC3CC(C2)CC1C3 (stereo not drawn) | 23.6% (inactive) |
| O=C(NCc1ccc(F)cc1)c1c(O)c2ncccc2[nH]c1=O | 2.42% (inactive) |
| Cc1nc(Nc2ccc(F)cc2)nc(N2CCc3ccccc3C2C)c1C (stereo not drawn) | 25.2% (inactive) |
| O=C(NC(=O)N1CCCc2ccccc21)c1ccc(Cl)cc1Cl | 3.05% (inactive) |
| O=C(CCCC(F)(F)F)N1CCC(c2nc(-c3nccs3)no2)CC1 | 4.66% (inactive) |
| Clc1ccc(Cn2c(CN3CCCC3)nc3ccccc32)cc1 | 15.5% (inactive) |

| Structure (SMILES) | growth inhibition |
| --- | --- |
| Cc1cc(Nc2ccc(F)cc2)nc(SCc2nc3ccccc3[nH]2)n1 | 0% (inactive) |
| C[C@H]1COc2c(N3CCN(C)CC3)c(F)cc3c(=O)c(C(=O)O)cn1c23 | 6.31% (inactive) |
| Cc1[nH]c2ccccc2c1CCNCc1ccc(/C=C/C(=O)NO)cc1 | 26.8% (inactive) |
| CC(C)(C)c1cccc(-c2nc3cc(C(=N)N)ccc3[nH]2)c1O | 17.4% (inactive) |
| O=P(O)(O)C(CCCc1cccc(Oc2ccccc2)c1)S(=O)(=O)O (stereo not drawn) | 2.84% (inactive) |
| CC(C)C(=O)N[C@H]1[C@H]([C@H](O)[C@H](O)CO)OC(C(=O)O)=C[C@@H]1N=[N+]=[N-] | 9.45% (inactive) |
| O=[N+]([O-])c1cn2c(n1)OC[C@@H](OCc1ccc(OC(F)(F)F)cc1)C2 | 11.2% (inactive) |
| O=C(NN1C(=O)[C@@H]2[C@@H]3C=C[C@@H]([C@H]4C[C@@H]34)[C@@H]2C1=O)c1ccc(C(F)(F)F)cc1 | 6.47% (inactive) |
| CC[C@@H](CO)NCCN[C@@H](CC)CO | 11.4% (inactive) |
| CC[C@@]1(O)C(=O)OCc2c1cc1n(c2=O)Cc2cc3c([N+](=O)[O-])cccc3nc2-1 | 22.2% (inactive) |
| COc1cc(NS(=O)(=O)c2ccc(C)cc2)c2ncccc2c1 | 27.9% (inactive) |
| O=C(O)C(Cc1c[nH]c2ccccc12)N1C(=O)c2ccccc2C1=O (stereo not drawn) | 19.9% (inactive) |
| CC(N)C12CC3CC(CC(C3)C1)C2 (stereo not drawn) | 10.8% (inactive) |
| CNCC(=O)OCc1cccnc1N(C)C(=O)OC(C)[n+]1cnn(C[C@](O)(c2cc(F)ccc2F)[C@@H](C)c2nc(-c3ccc(C#N)cc3)cs2)c1 (stereo partly drawn) | 59.5% (inactive) |
| CC(=O)N1CCN(c2ccc(OCC3COC(Cn4ccnc4)(c4ccc(Cl)cc4Cl)O3)cc2)CC1 (stereo not drawn) | 83.2% (active) |
| c1ccc(-c2nnc3c4ccccc4c(N4CCNCC4)nn23)cc1 | 23.6% (inactive) |
| c1cc(CN2CCCNCCNCCCNCC2)ccc1CN1CCCNCCNCCCNCC1 | 6.54% (inactive) |
| Nc1cccc(-c2nc(N)nc(NC3Cc4ccccc4C3)n2)c1 | 21.5% (inactive) |
| Oc1c(C(Nc2ccccn2)c2ccccc2)ccc2cccnc12 (stereo not drawn) | 35.9% (inactive) |
